We go through 7 molecules from PubChem BioAssay (NCI).

Compounds without any hit were thinned out: in the full panel of roughly 83,000, 20% have a hit.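 Interpretation: 100, growth as untreated; towards 0, rising growth inhibition; 0, no net growth; 0 to -100, cell death. Compounds scoring below 10 were considered active.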 Unmarked numbers belong to inactive results. Activity calls are given as the source filed them.

Common to all, as to assay: NCI-60 one-dose screen, 48 h (100 = growth as untreated, 0 = no growth, -100 = all killed)
Details in all cases: 10 µM unless noted

Experiment [1] relates to NCI-H23 lung.
Experiment [2] relates to NCI-H226 lung.
Experiment [3] deals with NCI-H322M lung.
The subject of experiment [4] is HOP-62 NSCLC.
Experiment [5] deals with NCI-H460 lung.
Experiment [6] deals with HOP-92 NSCLC.
Experiment [7] deals with NCI-H522 lung.
The subject of experiment [8] is A549/ATCC NSCLC.
For experiment [9], the system named is 786-0 renal.
The subject of experiment [10] is COLO 205 colon.
Experiment [11] concerns DU-145 prostate.
For experiment [12], the system named is K-562 leukemia.
Experiment [13] has as its system MALME-3M melanoma.
Experiment [14] has as its system MDA-MB-231 breast.
In experiment [15] the test system is RXF 393 renal.
Experiment [16] relates to SF-268 CNS.
The test system of experiment [17] is SF-295 CNS.
The subject of experiment [18] is SF-539 CNS.
The subject of experiment [19] is UACC-257 melanoma.
For experiment [20], the system named is M14 melanoma.

As to `CCN(CC)CCOc1nc2c3ccc(Cl)cc3nn2c2ccccc12`, the growth in experiment [1] is 34.5%; in experiment [2] it was 47.1%; in experiment [3], 29.2%; in experiment [4], 42.3%; in experiment [5], 11.4%; in [6], -3.36% (active). The growth in [7] is 27.9%; in experiment [8], 16.3%; in experiment [9], 23.6%; in experiment [10] it was 4.4% (active); in experiment [11], 26.4%; in experiment [12] it was 1.82% (active). Moreover, the growth was 35.8% in experiment [13]; 21.3% in experiment [14]; 7.71% (active) in experiment [15]; 44.6% in [16]; 29% in experiment [17]; 17.8% in [18]. Moreover, the figures for the growth in experiment [19] and in experiment [20] were 16.1% and 44.5%, respectively.
For the molecule `N#Cc1c(N2CCOCC2)nc(=S)[nH]c1-c1ccccc1`, the growth in experiment [1] is 87.6%; in experiment [2] it was 72.5%; in [3] it was 76.4%; in experiment [4], 51.3%; in experiment [5], 68.9%; in [6], -7.41% (active). The growth in experiment [7] was 59.6%; in experiment [8], 85.6%; in experiment [9], 82.9%; in experiment [10] it was 77.3%; in experiment [11], 87.6%; in experiment [12] it was 93.4%. Moreover, the growth in experiment [13] was -3.74% (active); in experiment [14] it was 73.1%; in [15], 70.8%; in experiment [16], 87.3%; in experiment [17], 54.5%; in experiment [18], 91.3%. Moreover, the growth in experiment [19] was 91.8%; in [20] it was 80.2%.
For the molecule `Cc1c(Cl)cccc1C(=O)Nc1nc2c(s1)CN(C(=O)Nc1cccc(C(F)(F)F)c1)CC2`, the growth was 21.5% in experiment [1]; 39.3% in [2]; 46.6% in experiment [3]; 37.2% in experiment [4]; 7.19% (active) in [5]; 38.3% in [6]. Besides, the growth is 15.1% in experiment [7]; 22.5% in experiment [8]; 29.1% in [9]; 7.09% (active) in [10]; 16.8% in experiment [11]; 11.2% in experiment [12]. Moreover, the growth in experiment [13] was 44.5%; in [14], 32.3%; in [15] it was -7.27% (active); in experiment [16], 35.2%; in experiment [17], 26%; in experiment [18], -26.9% (active). For the same molecule, the growth in experiment [19] was 55.7%; in experiment [20], 18.2%.
Consider `O=C(CCC(=O)c1nc2ncccc2[nH]1)NN1C(=O)CSC1c1ccc(Cl)cc1` (stereo not given), for which the growth in experiment [1] is 91.4%; in [2] it was 95.9%; in experiment [3] it was 93.5%; in [4] it was 93.9%; in experiment [5] it was 102%; in experiment [6], 111%. The growth in [7] was 83%; in experiment [8], 97.3%; in experiment [9] it was 101%; in [10], 116%; in [11] it was 103%; in experiment [12], 98.2%. Moreover, the growth in experiment [13] is 93%; in [14], 98%; in experiment [15] it was 103%; in experiment [16], 91.2%; in experiment [17], 108%; in experiment [18], 103%. The growth in [19] was 105%; in experiment [20] it was 98%.
On to `O=C1/C(=C/c2ccccc2)CN(C(=O)c2cccnc2)C/C1=C\c1ccccc1`, for which the growth in [1] was -30.5% (active); in experiment [2], -43.7% (active); in [3], 34.1%; in experiment [4], 0.894% (active); in [5], -35.1% (active); in experiment [6], 78.7%. The growth in [7] is -25.4% (active); in [8] it was 17.2%; in experiment [9] it was -53.8% (active); in experiment [10] it was -29.5% (active); in [11], 14.5%; in experiment [12], 2.62% (active). The growth in experiment [13] is 23.9%; in [14] it was 3.84% (active); in experiment [15] it was -64.1% (active); in [16], 17.4%; in [17], -8.61% (active); in experiment [18], -4.29% (active). The growth in experiment [19] is 23.9%; in experiment [20], -41.5% (active).
Turning to `CCOC(=O)NN1CC(O)=C(c2nc(-c3ccc(Br)cc3)cs2)C1=N`, the growth in experiment [1] was 101%; in experiment [2], 105%; in experiment [3] it was 112%; in [4] it was 106%; in [5] it was 111%; in experiment [6] it was 97.3%. Moreover, the growth in experiment [7] is 92.1%; in experiment [8], 88.1%; in experiment [9], 111%; in experiment [10] it was 112%; in experiment [11], 105%; in experiment [12] it was 78.4%. In addition, the growth in experiment [13] was 112%; in experiment [14], 104%; in experiment [15], 82.9%; in experiment [16], 108%; in experiment [17], 90.9%; in experiment [18], 96.7%. For the same molecule, the growth is 96.4% in experiment [19] and 156% in experiment [20].
With `CCCCCCCCn1ccc2cc(NC(=O)Cn3cc(CN4CCC(C)CC4)nn3)ccc21`, the growth was 79.4% in experiment [1]; 69.9% in experiment [2]; 28.6% in experiment [3]; 72.4% in experiment [4]; -70.2% (active) in experiment [5]; 21.8% in [6]. For the same molecule, the growth is 18.7% in [7]; 21.1% in [8]; 0.91% (active) in experiment [9]; -74.4% (active) in experiment [10]; 42.3% in experiment [11]; -25.6% (active) in [12]. The growth was -70.5% (active) in experiment [13]; 9.71% (active) in [14]; 24.8% in experiment [15]; 32.8% in experiment [16]; -74.3% (active) in experiment [17]; 11.5% in experiment [18]. Also, the results for the growth in experiment [19] and in experiment [20] were -35.8% (active) and -65.2% (active), respectively.
